The source of these data is PubChem BioAssay (NCATS).

Inconclusive results are not listed. A number with no mark means an inactive call. Active and inactive are the calls of the source. Calls come from the whole dose curve; as a rule, active = well fitted curve in the direction sought with a large enough effect in the repeat runs; inconclusive = weak or mixed curves; inactive = no such curve, though single readings can be large; an effect the other way counts as inactive or inconclusive.
% is set by controls: 0 for no effect and ±100 for the full control effect; potency is the fitted concentration of half-maximal effect.
Note: nearly all actives have a fitted effect of over 55% in size.

Chain of Cytochrome P450 2C9 (Homo sapiens) (P11712 whole entry, looked up): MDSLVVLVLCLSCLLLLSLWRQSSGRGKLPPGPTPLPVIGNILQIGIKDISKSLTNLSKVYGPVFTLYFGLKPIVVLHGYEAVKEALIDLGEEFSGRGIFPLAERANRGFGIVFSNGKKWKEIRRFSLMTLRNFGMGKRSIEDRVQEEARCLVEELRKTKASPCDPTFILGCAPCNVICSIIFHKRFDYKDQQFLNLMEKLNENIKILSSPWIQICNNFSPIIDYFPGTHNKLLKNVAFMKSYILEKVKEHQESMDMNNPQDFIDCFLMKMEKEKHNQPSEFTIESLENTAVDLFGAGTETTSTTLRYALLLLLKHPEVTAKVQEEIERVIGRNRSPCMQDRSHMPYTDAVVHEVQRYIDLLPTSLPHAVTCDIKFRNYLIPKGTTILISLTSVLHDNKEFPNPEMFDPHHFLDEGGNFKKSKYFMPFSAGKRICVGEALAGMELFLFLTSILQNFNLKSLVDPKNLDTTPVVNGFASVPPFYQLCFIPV
Chain of Cytochrome P450 2D6 (Homo sapiens) (P10635 whole entry, looked up): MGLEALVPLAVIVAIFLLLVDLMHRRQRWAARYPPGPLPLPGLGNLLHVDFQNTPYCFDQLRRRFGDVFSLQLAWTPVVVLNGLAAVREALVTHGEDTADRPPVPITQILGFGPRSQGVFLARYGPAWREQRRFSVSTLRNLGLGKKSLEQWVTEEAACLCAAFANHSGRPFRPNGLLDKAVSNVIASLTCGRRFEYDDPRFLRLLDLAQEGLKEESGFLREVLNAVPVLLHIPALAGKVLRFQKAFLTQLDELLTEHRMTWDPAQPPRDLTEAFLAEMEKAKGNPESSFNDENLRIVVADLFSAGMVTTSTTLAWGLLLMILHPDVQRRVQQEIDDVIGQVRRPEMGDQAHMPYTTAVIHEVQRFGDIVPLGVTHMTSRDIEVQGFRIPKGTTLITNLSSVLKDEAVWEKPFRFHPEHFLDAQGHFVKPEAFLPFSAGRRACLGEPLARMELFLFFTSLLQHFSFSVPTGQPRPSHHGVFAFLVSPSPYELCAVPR

For one assay, the target named is Cytochrome P450 2D6 (Homo sapiens) (UniProt P10635). Put plainly: Cytochrome P450 family 2 subfamily D member 6 (CYP2D6) small molecule antagonists: luciferase biochemical (cell-free) qHTS assay (AID 1645840). The note with it: P450-Glo CYP2D6 enzyme, luciferin luminescence, 1 h; series mostly up to 57.4 µM; activity change, negative = inhibition: at the top concentration. In outline:
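P450-Glo CYP2D6 system: proluciferin substrate converted by enzyme to luciferin, read by luminescence proportional to activity. Enzyme-substrate mix with compound 10 min at room temperature, then NADPH regeneration 1 h before detection reagent.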
(In general: Quantitative high-throughput screening tests each substance at several concentrations.)
Consider `Nc1c(Cl)c(Cl)c(Cl)c(Cl)c1Cl`, for which the “activity change, negative = inhibition” value is 9.39% [at 115 µM].
On to `Nc1ccc(Cl)cc1N`, for which the Potency is 25.9 µM (active).
On the same count and under the same terms, the result for `Nc1ccc(N=Nc2ccccc2)cc1` reads 41.1 µM (active).
Consider `O=[N+]([O-])c1c2ccccc2cc2ccccc12`, for which the “activity change, negative = inhibition” value was 5.56% [at 115 µM].

Another assay has as its target Cytochrome P450 2C9 (Homo sapiens) (UniProt P11712). Put plainly: Cytochrome P450 family 2 subfamily C member 9 (CYP2C9) small molecule antagonists: luciferase biochemical (cell-free) qHTS assay (AID 1645842). The note with it: P450-Glo CYP2C9 enzyme assay, luciferin luminescence; series mostly up to 57.4 µM; activity change, negative = inhibition: at the top concentration. Put shortly:
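P450-Glo CYP2C9 system: proluciferin substrate with enzyme in mix containing 0.4% BSA, 10 min at room temperature, then NADPH regeneration solution added and incubated 1 h at 37C. Detection reagent stopped reaction; luminescence read after 20 min as RLU.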
Consider `Nc1c(Cl)c(Cl)c(Cl)c(Cl)c1Cl`, for which the “activity change, negative = inhibition” value was 47.4% [at 115 µM].
In the case of `Nc1ccc(Cl)cc1N`, the Potency was 23.3 µM (active).
Still for that read-out and setting: the result for `Nc1ccc(N=Nc2ccccc2)cc1` reads 9.2 µM (active); that for `O=[N+]([O-])c1c2ccccc2cc2ccccc12`, 10.8 µM (active).
